# Experimental data: the supplement of paper PMC6555819
# Legend:
# Assay in all cases: PBM binding z-score (relative to random genomic background probes); higher = stronger binding; sequences stand for … in GC…GCGATTGACAGCGTAGAATGAAGG
# [1] = test system: RARb homodimer (NR concentration 270 nM)
# Summary of the method: (§1)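 On custom Agilent 4×180K arrays, double-stranded probes with 34-nt variable regions carried direct-repeat seeds, single-nucleotide variants, half-site ablations or random human genomic background. Ligand-free nuclear receptor dimers were applied for 1 h, and binding was read with antibodies against each partner (one per run). Binding z-scores come from regression-normalized fluorescence, with the random background probes as reference.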
# [2] = test system: RARg:RXRa (NR concentration 270 nM, RXRa partner concentration 90 nM)
# Summary of the method: as §1
# [3] = test system: RARg homodimer (NR concentration 270 nM)
# Summary of the method: as §1
# [4] = test system: RXRa DBDmut IVT, anti-RXR (DBD mutation: RXRa K156A/R161A, NR concentration 90 nM)
# Summary of the method: as §1
# [5] = test system: RXRa homodimer (NR concentration 180 nM)
# Summary of the method: as §1
# [6] = test system: THRa:RXRa (NR concentration 90 nM, RXRa partner concentration 90 nM)
# Summary of the method: as §1
# [7] = test system: THRa homodimer (NR concentration 90 nM)
# Summary of the method: as §1
# [8] = test system: VDR homodimer (NR concentration 270 nM)
# Summary of the method: as §1
Sequence,PBM binding z-score [1],PBM binding z-score [2],PBM binding z-score [3],PBM binding z-score [4],PBM binding z-score [5],PBM binding z-score [6],PBM binding z-score [7],PBM binding z-score [8]
CCAGGCAGGTGAAAGGTAACTCAGTCTGGTACGC,0.447,0.784,0.255,-0.641,1.53,0.824,-0.15,-0.0369
CCTTACGGGTCACTGACTGGTTATAGCATTTGGA,3.06,5.04,4.61,1.84,4.93,2.52,0.498,1.03
TCATATGGGTAAACAGGTGAAAGTCCGTAAGTTA,0.47,0.0718,-0.135,0.95,0.566,0.434,-0.368,-0.103
CGTCCAAGGTCAGAGAGGTGAGTGAATGCCGAGT,3.85,4.7,5.44,3.06,3.79,3.81,2.28,2.26
TCTTGTAGATCAGCAGGTGAAGAAAGCTGGCCAA,-0.153,-0.237,-0.356,0.475,0.184,0.0556,-0.332,-0.766
TATACAGGGTCGAAGGCCAGAGTACGAATGTCGA,1.26,1.87,1.72,0.491,2.32,1.16,-0.382,1.23
CCTAGTTGGTCAAGGTGACACACGCTATAGGTAC,1.8,1.49,1.74,0.165,1.05,2.06,1.65,0.83
